From PubChem BioAssay
The full list was thinned out, with hits kept by preference.
Pf Dd2 growth – Plasmodium falciparum Dd2 growth inhibition; Potency, µM (doses to about 28.9 µM), most hits filed as inhibitors; 120,000 tested, 4.3% active; P. falciparum Dd2 growth, SYBR Green, 72 h; active = well fitted inhibition curve with a large enough effect; also: nearly all actives have a fitted effect of over 65% in size
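Readout: SYBR Green fluorescence, 485 nm excitation, 535 nm emission, after ~16 h lysis at 37C. Before that, Dd2-infected red cells (2.5% hematocrit) grew 72 h with compound, 29 uM top final concentration.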
Numbers stand for hits.

`C[C@@H](NC(=O)Cc1ccccc1)c1c(-c2ccc(Cl)cc2)noc1C(=O)O` gave Pf Dd2 growth inactive.
Screening COc1ccccc1OCC(=O)Nc1nc2c(s1)CC(C)CC2 (configuration not stated) returned Pf Dd2 growth inactive.
`COCC(=O)N1CCC2(C1)C(=O)N(CCc1ccccc1)c1ccccc12` (configuration not stated) gave Pf Dd2 growth inactive.
For CCNc1ncnc2sc3c(c12)CCN(C(=O)COC)C3 the results were Pf Dd2 growth inactive.
For Cc1cn2nnc(C(=O)NCc3ccco3)c2c(=O)[nH]1 the results were Pf Dd2 growth inactive.
`Cc1cc(CC(=O)N2C[C@@H](COCC3CC3)[C@H](c3ccncc3)C2)on1` gave Pf Dd2 growth inactive.
`CCc1ccccc1NC(=O)C1CCC(CNS(=O)(=O)c2ccc3c(c2)CC(C)N3C(C)=O)CC1` (configuration not stated) gave Pf Dd2 growth inactive.
O=C(O)C1(Oc2ccc3ncccc3c2)CCN(c2cnccn2)CC1 was read as Pf Dd2 growth inactive.
Screening CCN(CC)Cc1ccc2c(c1)CN(C(=O)c1ccsc1)CCO2 returned Pf Dd2 growth inactive.
`CC(=O)c1cccc(NC(=O)Cn2cccc2-c2nc(-c3ccc4c(c3)OCO4)no2)c1` gave Pf Dd2 growth inactive.
COc1ccc2c(c1)c(=O)c(S(=O)(=O)c1ccc(Cl)cc1)cn2Cc1cc(C)ccc1C was read as Pf Dd2 growth 11µM.
For Cc1ccccc1-c1cnc2[nH]cc(CC(=O)N3CCCC3)c2c1 the results were Pf Dd2 growth inactive.
O=C(Nc1ccccc1F)C1c2ccccc2C(=O)N(Cc2ccccc2)C12CCCC2 (configuration not stated) was read as Pf Dd2 growth 11.2µM.
`Cc1cnc(CC2CCN(C(=O)C3CC3)CC2)n1Cc1ccccc1` gave Pf Dd2 growth 6.3µM.
CC(C)N1C[C@H](O)C[C@H]1c1nnc2n1CCN(C(=O)c1ccoc1)CC2 was read as Pf Dd2 growth inactive.
For CC(=O)Nc1cccc(-c2cc(C(=O)NCc3c(C)cc(C)[nH]c3=O)c3c(c2)N(C(C)C)CCO3)c1 the results were Pf Dd2 growth 1.78µM.
`COCC(=O)N[C@H]1CC[C@]2(C)CCC([C@H](C)C(=O)NCCN3CCOCC3)[C@H](O)[C@H]2[C@@H]1C` (some centres not stated) gave Pf Dd2 growth inactive.
CCc1[nH]c2c(CNC(=O)C(C)O)cc(C)cc2c1C (configuration not stated) was read as Pf Dd2 growth inactive.
COCCN1CCCCCC(O)c2cc(C(=O)NCCCN3CCCc4ccccc43)ccc21 (configuration not stated) was read as Pf Dd2 growth inactive.
Cc1ccc(S(=O)(=O)c2nnn3c2nc(NC(C)c2ccccc2)c2sccc23)cc1 (configuration not stated) was read as Pf Dd2 growth 10µM.
For COc1ccccc1NC(=O)NC1CC(=O)N(Cc2cccc(F)c2)C1 (configuration not stated) the results were Pf Dd2 growth inactive.
For CC(C)(C)c1cnc([C@@H]2COCCN2Cc2ccccc2O)[nH]1 the results were Pf Dd2 growth 2µM.
COc1ccc(F)c(F)c1CN1CCC2(CCNCC2)C1 was read as Pf Dd2 growth inactive.
Screening COc1cccc(-c2cc(C3CCN(C(=O)Nc4cccc(Cl)c4C)CC3)[nH]n2)c1 returned Pf Dd2 growth inactive.
Screening CCOc1cccc(CC(=O)N2CCc3c([nH]c4ccccc34)C2c2ccc(SC)cc2)c1OCC (configuration not stated) returned Pf Dd2 growth 7.94µM.
Cc1ccc(NC(=O)Cn2cc(S(=O)(=O)Cc3cccc(Cl)c3)c3ccccc32)cc1C was read as Pf Dd2 growth inactive.
For CN1C(=O)c2cccn2CC1C(=O)NC1CCCCC1 (configuration not stated) the results were Pf Dd2 growth inactive.
CS(=O)(=O)N1CCC(C2CCN(Cc3cccs3)C2)CC1 (configuration not stated) was read as Pf Dd2 growth 13µM.
Screening O=C(Cn1cccc1-c1nc(-c2ccccc2)no1)Nc1ccccc1Cl returned Pf Dd2 growth inactive.
`O=C(c1cccs1)N1CCCC(Cc2noc(-c3cccnc3)n2)C1` (configuration not stated) gave Pf Dd2 growth inactive.
Screening CCNC(=O)NC[C@H]1O[C@H](Cc2cc(CN(C)Cc3ccccc3)on2)CC[C@@H]1O returned Pf Dd2 growth inactive.
For COc1ccc(C(=O)NCCn2cc(SCC(=O)Nc3ccc(C)cc3)c3ccccc32)cc1 the results were Pf Dd2 growth inactive.
Cc1nc(C)c(C(=O)N2CCC3(CC2)NC(=O)CC3C(=O)O)s1 (configuration not stated) was read as Pf Dd2 growth inactive.
`COc1ccc(-c2nc(C)nc3c2CCN(Cc2cccn2C)CC3)cc1` gave Pf Dd2 growth inactive.
`CCc1nc2c(c(-c3ccc(Cl)cc3)n1)CN(C(=O)Nc1ccccc1)CC2` gave Pf Dd2 growth 11.2µM.
For N#Cc1cc2c(=O)n(CCc3n[nH]c4c3CCCC4)ccc2[nH]c1=O the results were Pf Dd2 growth inactive.
For COC(=O)c1ccccc1NC(=O)c1cc2c(-c3ccc(OC)c(OC)c3)nn(C)c2s1 the results were Pf Dd2 growth inactive.
COc1ccc(C(=O)N2CCN(c3cc(-c4cccs4)[nH]n3)CC2)c(C)c1 was read as Pf Dd2 growth inactive.
O=C1NC2(CCN(CC3CCCC3)CC2)COc2ccccc21 was read as Pf Dd2 growth inactive.
For O=C(CC[C@H]1NC(=O)c2ccccc2NC1=O)NC1CCS(=O)(=O)C1 (some centres not stated) the results were Pf Dd2 growth inactive.
For O=C(CCc1nnn2c1CN(S(=O)(=O)c1ccccc1)CC2)NC1CC1 the results were Pf Dd2 growth inactive.
Screening Cc1ccc(-c2cc(C(=O)N3CCC(Cc4nncn4CC4CC4)CC3)c3ccccc3n2)cc1C returned Pf Dd2 growth 2.8µM.
CCOc1ccc(-c2n[nH]c3c2C(c2cccs2)N(c2ccc(Br)cc2)C3=O)cc1 (configuration not stated) was read as Pf Dd2 growth 3.5µM.
For Cc1cccc(NC(=O)Cn2nnc(C(=O)NCc3ccco3)c2N)c1 the results were Pf Dd2 growth inactive.
Screening CC1(C)[C@H]2CC[C@@H](CNC(=O)c3cccnc3)[C@@H]1C2 returned Pf Dd2 growth inactive.
`CC(C)CCNC(=O)Cn1c(-c2cccs2)cc2cc(F)ccc21` gave Pf Dd2 growth 4.47µM.
Screening Cc1cc(C(=O)N[C@@H]2CCC[C@@H](C(=O)N3CCN(C)CC3)CC(=O)N(C)C2)nn1C returned Pf Dd2 growth inactive.
O=C(NCc1ccccc1F)c1ccc(CSc2nc3cccnc3n2Cc2ccccc2)cc1 was read as Pf Dd2 growth inactive.
Cc1noc(C)c1[S+](=O)([O-])N1CCC2(CC1)CC(=O)c1ccc(Cl)cc1O2 was read as Pf Dd2 growth inactive.
For CCn1cc(C(=O)N2CCc3cc(S(=O)(=O)NCC4CCCO4)ccc3C2)cn1 (configuration not stated) the results were Pf Dd2 growth inactive.
`O=C(Cn1cccc1-c1nc(-c2ccccc2)no1)NCc1ccc(Cl)cc1` gave Pf Dd2 growth inactive.
Screening Cc1ccc(C(=O)NCc2cccnc2Oc2ccccc2F)c(=O)n1C returned Pf Dd2 growth inactive.
`CN1C[C@@H](NS(=O)(=O)c2ccccc2)C[C@H]1c1nc(-c2ccc(F)cc2)no1` gave Pf Dd2 growth inactive.
